The text below walks through data of the OligoGym collection.
Further: reference of the scale not given here.

For the first test, the target named is PYROXD1. The experiment in a line: pooled miR-30 sensor sort-seq; sequence = guide strand. The following applies: shRNA.
The sequence TTGATTGTTCTTCAACATCGAA displayed a sensor-assay potency score (higher = more potent) of -0.89.

In turn, TTTAAAGTAAAATACAACCGAT yielded a sensor-assay potency score (higher = more potent) of -0.96.

Take TTAAAGTAAAATACAACCGATT: the sensor-assay potency score (higher = more potent) is -0.766.

For the sequence TAGATTTGCTTCTAGCTTCCTT, the sensor-assay potency score (higher = more potent) came to 0.523.

As for TTTAGCTTTAGTAAGCTGTTTC, the sensor-assay potency score (higher = more potent) is -0.591.

Regarding TAACTCAATACAGTCATTCATT, the sensor-assay potency score (higher = more potent) was -0.8.

In the case of TTAATTCATGATCTGAACCTAA, the sensor-assay potency score (higher = more potent) was -0.379.

Regarding TTATCTGCTTTAGATTTGCTTC, the sensor-assay potency score (higher = more potent) is -0.93.

For the next test, the target named is QSER1. Described as above. To be noted: shRNA.
With TTTAATAACACTACATTCTCGA, the sensor-assay potency score (higher = more potent) was found to be 0.61.

Take TTCATTATCAACTTTATCTGAT: the sensor-assay potency score (higher = more potent) came out at 0.462.

For the sequence TACAACTGTATTTTCTCTGGAT, the sensor-assay potency score (higher = more potent) was 0.0285.

In turn, TATAAGTTGATTCTTGAGCATT registered a sensor-assay potency score (higher = more potent) of -1.01.

Take TAACTTGATCTTCAAGACGGGA: the sensor-assay potency score (higher = more potent) was -1.26.

Take TACTACTAGAAACAAACTCTTG: the sensor-assay potency score (higher = more potent) was -0.942.

In the case of TTGAATTTGATAGATAACTATG, the sensor-assay potency score (higher = more potent) is -0.94.

TTTATCAGAAGTAGCATCCAAA had a sensor-assay potency score (higher = more potent) of -0.195.

Take TTGAATAACATGACCTTCCATC: the sensor-assay potency score (higher = more potent) was -0.458.

TTTCTTGATGCTGATAACCATC displayed a sensor-assay potency score (higher = more potent) of -1.25.

Regarding TTGAACTGTAGGCTTGAGGAGT, the sensor-assay potency score (higher = more potent) was -0.462.

TATTTGATCGTGCTGTTCCTGG gave a sensor-assay potency score (higher = more potent) of -0.0695.
